The supplement of paper PMC7411054

Legend:
Experiment in all cases: phenotypically active (imaging signature differs from DMSO and reproducible) at any of 0.3-9 uM (binary (1 = active, 0 = inactive)); higher = active
Settings in all cases: treatment time: 24 h
[1] = system: A549-ACTB-RAB5A
Method in brief: (§1)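 Fifteen gene-edited A549, HepG2 and WPMY1 reporter lines (BFP segmentation plus GFP and RFP/FusionRed markers) were treated at 0.3, 1, 3 or 9 µM for 24 h, four wells each, then imaged live. Live-cell features per well were normalised to DMSO control wells. Deviation required ≥3 of 4 wells beyond the 95th percentile of DMSO Euclidean distances, and reproducibility required median replicate Pearson correlation above the 95th percentile of non-replicates. Phenotypic activity needed both criteria.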

[2] = system: A549-CANX-COX4
Method in brief: as §1

[3] = system: A549-GM130-SQSTM1
Method in brief: as §1

[4] = system: A549-TP53BP1-CLTA
Method in brief: as §1

[5] = system: A549-TUBA1B-RELA
Method in brief: as §1

[6] = system: HepG2-ACTB-RAB5A
Method in brief: as §1

[7] = system: HepG2-CANX-COX4
Method in brief: as §1

[8] = system: HepG2-GM130-SQSTM1
Method in brief: as §1

[9] = system: HepG2-TP53BP1-CLTA
Method in brief: as §1

[10] = system: HepG2-TUBA1B-RELA
Method in brief: as §1

[11] = system: WPMY1-ACTB-RAB5A
Method in brief: as §1

[12] = system: WPMY1-CANX-COX4
Method in brief: as §1

[13] = system: WPMY1-GM130-SQSTM1
Method in brief: as §1

[14] = system: WPMY1-TP53BP1-CLTA
Method in brief: as §1

[15] = system: WPMY1-TUBA1B-RELA
Method in brief: as §1

Measured: phenotypically active

CC1=Nc2ccc(Cl)cc2S(=O)(=O)N1 [diazoxide]
inactive: [1] 0 | [2] 0 | [3] 0 | [4] 0 | [5] 0 | [6] 0 | [7] 0 | [8] 0 | [9] 0 | [10] 0 | [11] 0 | [12] 0 | [13] 0 | [14] 0 | [15] 0

O=NN(CCCl)C(=O)NCCCl [carmustine]
inactive: [1] 0 | [2] 0 | [3] 0 | [4] 0 | [5] 0 | [6] 0 | [7] 0 | [8] 0 | [9] 0 | [10] 0 | [11] 0 | [12] 0 | [13] 0 | [14] 0 | [15] 0

O=C(/C=C/c1ccc(O)c(O)c1)O[C@@H]1C[C@](O)(C(=O)O)C[C@@H](O)[C@H]1O [Chlorogenic acid]
inactive: [1] 0 | [2] 0 | [3] 0 | [4] 0 | [5] 0 | [6] 0 | [7] 0 | [8] 0 | [9] 0 | [10] 0 | [11] 0 | [12] 0 | [13] 0 | [14] 0 | [15] 0

CC1=C(CC(=O)O)c2cc(F)ccc2/C1=C\c1ccc(S(C)=O)cc1 (stereo not given) [sulindac]
inactive: [1] 0 | [2] 0 | [3] 0 | [4] 0 | [5] 0 | [6] 0 | [7] 0 | [8] 0 | [9] 0 | [10] 0 | [11] 0 | [12] 0 | [13] 0 | [14] 0 | [15] 0

NS(=O)(=O)c1cc2c(cc1Cl)N=CNS2(=O)=O [chlorothiazide]
inactive: [1] 0 | [2] 0 | [3] 0 | [4] 0 | [5] 0 | [6] 0 | [7] 0 | [8] 0 | [9] 0 | [10] 0 | [11] 0 | [12] 0 | [13] 0 | [14] 0 | [15] 0

COc1ccc(-c2noc(CSc3nnc(C)n3-c3ccc(OC)cc3)n2)cc1
inactive: [1] 0 | [2] 0 | [3] 0 | [4] 0 | [5] 0 | [6] 0 | [7] 0 | [8] 0 | [9] 0 | [10] 0 | [11] 0 | [12] 0 | [13] 0 | [14] 0 | [15] 0

Cc1cccc(Nc2cc(Cl)nc(SCC(=O)O)n2)c1C
inactive: [1] 0 | [2] 0 | [3] 0 | [4] 0 | [5] 0 | [6] 0 | [7] 0 | [8] 0 | [9] 0 | [10] 0 | [11] 0 | [12] 0 | [13] 0 | [14] 0 | [15] 0

CC(C)[N@+]1(C)[C@@H]2CC[C@H]1C[C@@H](OC(=O)C(CO)c1ccccc1)C2 (stereo not given in full) [ipratropium]
inactive: [1] 0 | [2] 0 | [3] 0 | [4] 0 | [5] 0 | [6] 0 | [7] 0 | [8] 0 | [9] 0 | [10] 0 | [11] 0 | [12] 0 | [13] 0 | [14] 0 | [15] 0

COc1ccc(C2=N[C@H](c3ccc(Cl)cc3)[C@H](c3ccc(Cl)cc3)N2C(=O)N2CCNC(=O)C2)c(OC(C)C)c1 [Nutlin-3]
inactive: [1] 0 | [2] 0 | [3] 0 | [4] 0 | [5] 0 | [6] 0 | [7] 0 | [8] 0 | [9] 0 | [10] 0 | [11] 0 | [12] 0 | [13] 0 | [14] 0 | [15] 0

COc1ccc(C[C@H](C)NC[C@@H](O)c2ccc(O)c(NC=O)c2)cc1 [formoterol]
inactive: [1] 0 | [2] 0 | [3] 0 | [4] 0 | [5] 0 | [6] 0 | [7] 0 | [8] 0 | [9] 0 | [10] 0 | [11] 0 | [12] 0 | [13] 0 | [14] 0 | [15] 0

O=C(O)c1cc(=O)c(O)c(C(=O)O)o1 [Meconic acid]
inactive: [1] 0 | [2] 0 | [3] 0 | [4] 0 | [5] 0 | [6] 0 | [7] 0 | [8] 0 | [9] 0 | [10] 0 | [11] 0 | [12] 0 | [13] 0 | [14] 0 | [15] 0

C[C@@H](CO)CCC[C@@H](C)[C@H]1CC[C@H]2[C@@H]3CC=C4C[C@@H](O)CC[C@]4(C)[C@H]3CC[C@]12C [27-Hydroxycholesterol]
inactive: [1] 0 | [2] 0 | [3] 0 | [4] 0 | [5] 0 | [6] 0 | [7] 0 | [8] 0 | [9] 0 | [10] 0 | [11] 0 | [12] 0 | [13] 0 | [14] 0 | [15] 0

OC(CCN1CCCCC1)(c1ccccc1)C1CC2C=CC1C2 (stereo not given) [biperiden]
inactive: [1] 0 | [2] 0 | [3] 0 | [4] 0 | [5] 0 | [6] 0 | [7] 0 | [8] 0 | [9] 0 | [10] 0 | [11] 0 | [12] 0 | [13] 0 | [14] 0 | [15] 0

Cc1ccnn1-c1ccc(C(=O)N2CCN(S(=O)(=O)c3ccc(Cl)c(C(F)(F)F)c3)CC2)cc1
inactive: [1] 0 | [2] 0 | [3] 0 | [4] 0 | [5] 0 | [6] 0 | [7] 0 | [8] 0 | [9] 0 | [10] 0 | [11] 0 | [12] 0 | [13] 0 | [14] 0 | [15] 0

COc1ccc2c(c1)c(CC(=O)O)c(C)n2C(=O)c1ccc(Cl)cc1 [indomethacin]
inactive: [1] 0 | [2] 0 | [3] 0 | [4] 0 | [5] 0 | [6] 0 | [7] 0 | [8] 0 | [9] 0 | [10] 0 | [11] 0 | [12] 0 | [13] 0 | [14] 0 | [15] 0

CCc1cc2c(=O)c(-c3nc4ccccc4s3)coc2c(CN2CCCCC2)c1O
inactive: [1] 0 | [2] 0 | [3] 0 | [4] 0 | [5] 0 | [6] 0 | [7] 0 | [8] 0 | [9] 0 | [10] 0 | [11] 0 | [12] 0 | [13] 0 | [14] 0 | [15] 0

Cc1ccccc1C(OCCN(C)C)c1ccccc1 (stereo not given) [orphenadrine]
inactive: [1] 0 | [2] 0 | [3] 0 | [4] 0 | [5] 0 | [6] 0 | [7] 0 | [8] 0 | [9] 0 | [10] 0 | [11] 0 | [12] 0 | [13] 0 | [14] 0 | [15] 0

CC1(C(=O)O)CCC2(C)CCC3(C)C(=CC(=O)C4C5(C)CCC(OC6OC(C(=O)O)C(O)C(O)C6OC6OC(C(=O)O)C(O)C(O)C6O)C(C)(C)C5CCC43C)C2C1 (stereo not given) [Glycyrrhizic acid]
inactive: [1] 0 | [2] 0 | [3] 0 | [4] 0 | [5] 0 | [6] 0 | [7] 0 | [8] 0 | [9] 0 | [10] 0 | [11] 0 | [12] 0 | [13] 0 | [14] 0 | [15] 0

COc1ccc2c3c1O[C@H]1C[C@@H](O)C=C[C@@]31CCN(C)C2 [galantamine]
inactive: [1] 0 | [2] 0 | [3] 0 | [4] 0 | [5] 0 | [6] 0 | [7] 0 | [8] 0 | [9] 0 | [10] 0 | [11] 0 | [12] 0 | [13] 0 | [14] 0 | [15] 0

C=C(C)[C@@H]1CC[C@]2(CO)CC[C@]3(C)[C@H](CC[C@@H]4[C@@]5(C)CC[C@H](O)C(C)(C)[C@@H]5CC[C@]43C)[C@@H]12 [Betulin]
inactive: [1] 0 | [2] 0 | [3] 0 | [4] 0 | [5] 0 | [6] 0 | [7] 0 | [8] 0 | [9] 0 | [10] 0 | [11] 0 | [12] 0 | [13] 0 | [14] 0 | [15] 0

Nc1c2c(nc3ccccc13)CCCC2 [tacrine]
inactive: [1] 0 | [2] 0 | [3] 0 | [4] 0 | [5] 0 | [6] 0 | [7] 0 | [8] 0 | [9] 0 | [10] 0 | [11] 0 | [12] 0 | [13] 0 | [14] 0 | [15] 0

CCCNC(=O)NS(=O)(=O)c1ccc(Cl)cc1 [chlorpropamide]
inactive: [1] 0 | [2] 0 | [3] 0 | [4] 0 | [5] 0 | [6] 0 | [7] 0 | [8] 0 | [9] 0 | [10] 0 | [11] 0 | [12] 0 | [13] 0 | [14] 0 | [15] 0

Cc1n[nH]c(=O)[nH]c1=O [Azathymine, 6]
inactive: [1] 0 | [2] 0 | [3] 0 | [4] 0 | [5] 0 | [6] 0 | [7] 0 | [8] 0 | [9] 0 | [10] 0 | [11] 0 | [12] 0 | [13] 0 | [14] 0 | [15] 0

COC(=O)c1sccc1S(=O)(=O)Nc1ccc(Nc2ccccc2)cc1OC
inactive: [1] 0 | [2] 0 | [3] 0 | [4] 0 | [5] 0 | [6] 0 | [7] 0 | [8] 0 | [9] 0 | [10] 0 | [11] 0 | [12] 0 | [13] 0 | [14] 0 | [15] 0
